Bioassay records as filed in PubChem.
KB-3-1 tox – kills parental KB-3-1 adenocarcinoma cells | hit rate 1.4% among 400,000 | AID 1347075 | KB-3-1 viability, CellTiter-Glo ATP luminescence, 72 h | Potency, µM (top dose mostly 46.1 µM), hits mostly cytotoxic; further: on the % scale 0 is the no-effect control and ±100 the full control effect; nearly all actives have a fitted effect of over 60% in size
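Using CellTiter-Glo luminescence, growth of non-resistant KB-3-1 adenocarcinoma cells is assessed 72 h after pin-tool compound addition at 37 °C. Normalized responses across the concentration series yield fitted curves.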
ELG1 DNA repair – inhibitors of ELG1-dependent DNA repair in HEK293T cells. HEK293T ELG1-luciferase reporter, luminescence, 16 h; DNA damage induced by 5-fluorouridine. Potency, µM (series often up to 46.1 µM), for inactives: at the highest dose activity change, negative = inhibition, hits mostly inhibitors. hit rate 2.3% among 330,000. AID 504467; further: on the % scale 0 is the no-effect control and ±100 the full control effect; nearly all actives have a fitted effect of over 55% in size
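Cells (2,000 per well) received 5-fluorouridine plus test compound or DMSO and were incubated 16 hr at 37 °C, 5% CO2. Luciferase activity was read by luminescence 30 min after ONE-Glo addition; signal suppression marked inhibition of damage-induced ELG1 function.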
MCF10A rerep – induces DNA re-replication in MCF 10a normal breast cells; MCF 10A DNA re-replication, Hoechst nuclear intensity, 48 h; Potency, µM (top dose mostly 46.1 µM), for the others: at the highest dose activity, positive = re-replication, most hits filed as activators; hit rate 2.9% among 350,000; further: % of control where 0% means no effect; nearly all actives have a fitted effect of over 50% in size
KB-V1 MDR tox – KB-V1 MDR subline cytotoxicity; KB-V1 MDR cells viability, CellTiter-Glo, 72 h; Potency, µM (series often up to 46.1 µM), actives largely listed as cytotoxic; hit rate 3.4% among 400,000; AID 1347076; further: on the % scale 0 is the no-effect control and ±100 the full control effect; nearly all actives have a fitted effect of over 60% in size
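In this primary screen, KB-V1 cells overexpressing P-gp are incubated with library compounds (lowest to highest concentration) for 72 h at 37 degrees C before a luminescent ATP viability read.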
SW480 rereplic – inducers of DNA re-replication in SW480 colon cancer cells; SW480 DNA re-replication, Hoechst DNA content imaging, 48 h; AID 624297; Potency, µM (series often up to 46.1 µM), for the others: at the top dose re-replication activation, usual class: activators; hit rate 1.8% among 340,000; further: % of control where 0% means no effect; nearly all actives have a fitted effect of over 55% in size
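Image-based DNA-content assay: after two days of treatment, nuclei were labelled with the DNA dye Hoechst and imaged, and hits were compounds raising the count of nuclei showing high fluorescence intensity.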
The depositor's hits bear a star. Only some compounds are listed: those with a hit (about 8.1% of all), similar ones and a draw of the others. The call rests on the fitted dose curve; in most records, active means well fitted curve in the direction sought with a large enough effect; inconclusive means small, poorly fitted or top-dose-only effect, or another doubt; inactive means no such curve, though single readings can be large; an effect the other way counts as inactive or inconclusive. Potency means the concentration at half of the fitted maximal effect.

How did CCOc1ccc(C(=O)c2oc3ccccc3c2NC(=O)Cc2coc3cc(C)cc(C)c23)cc1 do in these assays?
KB-3-1 tox: inactive; KB-V1 MDR tox: inactive

What do the screens show for `Cc1ccc(OCC(=O)Nc2ccc3oc(=O)ccc3c2)c(C)c1`?
KB-3-1 tox: inactive; ELG1 DNA repair: inconclusive; MCF10A rerep: 5%; KB-V1 MDR tox: inconclusive; SW480 rereplic: -1%

Results for CN(Cc1cccs1)C(=O)COc1cccc2c1OC(C)(C)C2 ?
KB-3-1 tox: inactive; ELG1 DNA repair: -2%; MCF10A rerep: -4%; KB-V1 MDR tox: 18µM*; SW480 rereplic: 1%

How did COc1ccccc1-c1cnc(C(O)c2ccc(C(C)(C)C)cc2)[nH]1 (stereo not given) do in these assays?
KB-3-1 tox: inconclusive; KB-V1 MDR tox: 21µM*

Results for Nn1c(SCC(=O)NC2CCS(=O)(=O)C2)nnc1-c1ccco1 (stereo not given) ?
KB-3-1 tox: inactive; ELG1 DNA repair: 13%; MCF10A rerep: -28%; KB-V1 MDR tox: inactive; SW480 rereplic: -9%

What do the screens show for `Cc1cc(N2CCN(c3ccccc3)CC2)nc(-n2nc(C)cc2C)n1`?
KB-3-1 tox: inactive; ELG1 DNA repair: inconclusive; MCF10A rerep: inconclusive; KB-V1 MDR tox: 2.6µM*; SW480 rereplic: inconclusive

Results for CCn1c(SCC(=O)Nc2nc(-c3ccccc3)cs2)nnc1-c1ccccc1O ?
KB-3-1 tox: inconclusive; ELG1 DNA repair: 21µM*; MCF10A rerep: 4%; KB-V1 MDR tox: inactive; SW480 rereplic: -7%

Results for CC(=O)NCCC(=O)Nc1nc(-c2c[nH]c3ccccc23)cs1 ?
KB-3-1 tox: inactive; ELG1 DNA repair: 10%; MCF10A rerep: 2%; KB-V1 MDR tox: inactive; SW480 rereplic: -11%

How did CC(=O)Nc1cc(OC(C)=O)c2nonc2c1OC(C)=O do in these assays?
KB-3-1 tox: inconclusive; ELG1 DNA repair: inconclusive; MCF10A rerep: inconclusive; KB-V1 MDR tox: inactive; SW480 rereplic: 2.9µM*

How did O=C1CCCC2=C1C1(CCCC1)N=C(Nc1nc3cc(Cl)ccc3o1)N2 do in these assays?
KB-3-1 tox: inactive; KB-V1 MDR tox: inconclusive

Results for COCCNC(=O)CCSCc1ccccc1F ?
KB-3-1 tox: inactive; ELG1 DNA repair: 9%; MCF10A rerep: 4.1µM*; KB-V1 MDR tox: inactive; SW480 rereplic: inconclusive

Results for CCOc1ccccc1NC(=O)c1c(NC(=O)c2cccc(C)c2)sc2c1CCC2 ?
KB-3-1 tox: inactive; KB-V1 MDR tox: inactive

What do the screens show for `CCC(C)NC(=O)CSc1nc2ccc(N3CCOCC3)cc2c(=O)n1CCc1ccccc1` (stereo not given)?
ELG1 DNA repair: 6%

What do the screens show for `Cc1ccc(CNC(=O)Cn2cc(C(=O)c3ccc(F)cc3)c(=O)c3ccc(C)nc32)cc1`?
KB-3-1 tox: inactive; KB-V1 MDR tox: inactive

How did Cn1c(NCc2cccnc2)nc2c1c(=O)n(Cc1ccccc1F)c(=O)n2C do in these assays?
KB-3-1 tox: inconclusive; ELG1 DNA repair: -9%; MCF10A rerep: -4%; KB-V1 MDR tox: 15µM*; SW480 rereplic: -8%

How did CCn1c(SCC(=O)N(C)C)nc2cc(S(=O)(=O)N3CCCCC3)ccc21 do in these assays?
KB-3-1 tox: inactive; ELG1 DNA repair: -2%; MCF10A rerep: -3%; KB-V1 MDR tox: 21µM*; SW480 rereplic: -3%

How did COC(=O)c1c(N)sc(Cc2ccccc2)c1C do in these assays?
KB-3-1 tox: inactive; ELG1 DNA repair: -3%; MCF10A rerep: 13%; KB-V1 MDR tox: inactive; SW480 rereplic: -21%

What do the screens show for `CCSC1=N/C(=C\c2cccnc2)C(=O)N1c1ccccc1`?
KB-3-1 tox: inactive; ELG1 DNA repair: -13%; MCF10A rerep: inconclusive; KB-V1 MDR tox: 18µM*; SW480 rereplic: inconclusive

Results for Cc1cc(C)c2c(N)c(C(=O)c3ccc(Cl)cc3)sc2n1 ?
KB-3-1 tox: inactive; ELG1 DNA repair: inconclusive; MCF10A rerep: -33%; KB-V1 MDR tox: inconclusive; SW480 rereplic: 15%

How did Cc1ccc(CN2CC(C(=O)NCCCSc3ccccc3)CC2=O)cc1 (stereo not given) do in these assays?
KB-3-1 tox: inactive; ELG1 DNA repair: 3%; MCF10A rerep: 0%; KB-V1 MDR tox: inconclusive; SW480 rereplic: 1%

Results for CCc1ccccc1NC(=O)CSc1nnc(-c2cc(C)[nH]n2)n1N ?
KB-3-1 tox: inactive; ELG1 DNA repair: 1%; MCF10A rerep: -3%; KB-V1 MDR tox: inconclusive; SW480 rereplic: 0%

What do the screens show for `CNC(=S)N/N=C/c1ccc(-c2ccc(C(=O)O)cc2)o1`?
KB-3-1 tox: inactive; ELG1 DNA repair: inconclusive; MCF10A rerep: inconclusive; KB-V1 MDR tox: 6.5µM*; SW480 rereplic: inconclusive

How did Cc1c(C(=O)OCC2CCCO2)[nH]c2c1C(=O)CC(c1ccco1)C2 (stereo not given) do in these assays?
KB-3-1 tox: 3.3µM*; ELG1 DNA repair: inconclusive; MCF10A rerep: 3.7µM*; KB-V1 MDR tox: 4.1µM*; SW480 rereplic: 2.9µM*

How did COc1ccc(-c2nc(CNS(=O)(=O)c3cc(OC)ccc3OC)cs2)cc1 do in these assays?
KB-3-1 tox: inactive; ELG1 DNA repair: 16µM*; MCF10A rerep: -2%; KB-V1 MDR tox: inactive; SW480 rereplic: -6%

Results for CN1C(=O)c2ccccc2Sc2ccc(NC(=O)COc3ccc(Cl)cc3)cc21 ?
KB-3-1 tox: inconclusive; KB-V1 MDR tox: 8.2µM*

How did Cc1ccc2cc(CN(CC(C)C)C(=O)C3CCCO3)c(=O)[nH]c2c1 (stereo not given) do in these assays?
KB-3-1 tox: inactive; ELG1 DNA repair: 0%; MCF10A rerep: 1%; KB-V1 MDR tox: inconclusive; SW480 rereplic: -4%

How did CCOC(=O)c1sc(NC(=O)CSc2nnnn2-c2ccc(C)c(C)c2)nc1C do in these assays?
KB-3-1 tox: inactive; ELG1 DNA repair: -1%; MCF10A rerep: 5.8µM*; KB-V1 MDR tox: inactive; SW480 rereplic: 1%

What do the screens show for `O=C1c2ccccc2C(=O)N1CCSc1nc2ccccc2c(=O)n1CCCN1CCOCC1`?
KB-3-1 tox: inactive; ELG1 DNA repair: 7%; MCF10A rerep: -8%; KB-V1 MDR tox: inconclusive; SW480 rereplic: -4%
